Results on 27 compounds are retold here after PubChem BioAssay (NCATS).

Structures are written as SMILES. Records with an inconclusive call do not appear. The source made the active and inactive calls. Unless noted, the call rests on the fitted dose curve; in most records, active means well fitted curve in the direction sought with a large enough effect; inconclusive means small, poorly fitted or top-dose-only effect, or another doubt; inactive means no such curve, though single readings can be large; an effect the other way counts as inactive or inconclusive.

Experiment [1] deals with T1, Tyrosine-protein phosphatase non-receptor type substrate 1 (Homo sapiens) + Leukocyte surface antigen CD47 (Homo sapiens) (UniProt P78324+Q08722). The experiment is described as follows: CD47-SIRPalpha protein protein interaction - LANCE assay qHTS validation (AID 1347057; active means well fitted curve in the direction sought with a large enough effect in the signal ratio, with a control signal flat, not every such curve was filed as active; the % refers to the signal ratio). The settings on record: Recombinant CD47-His / biotin-SIRPalpha, TR-FRET ratio; series mostly up to 38.3 µM. Put shortly:
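Inhibition of soluble CD47/SIRPalpha ectodomain association by titrated compounds, measured as 665/615 nm time-resolved FRET ratio after sequential 30 min room-temperature incubations.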
(In general: TR-FRET usually uses a lanthanide donor and a delayed reading to cut background.)

Experiment [2] has as its target T1, Tyrosine-protein phosphatase non-receptor type substrate 1 (Homo sapiens) + Leukocyte surface antigen CD47 (Homo sapiens). The experiment can be described thus: CD47-SIRPalpha protein protein interaction - Alpha assay qHTS validation (AID 1347059).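 Further: bead proximity luminescence from CD47 binding SIRPalpha after compound preincubation with SIRPalpha.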 The settings on record: AlphaScreen CD47-His/biotin-SIRPalpha binding, LOPAC; series mostly up to 38.3 µM. An outline of the steps:
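SIRPalpha-biotin 25 nM + cpd, 30 min RT, dark; add CD47-His 12.5 nM, 30 min; add Ni-NTA/SAV beads 10 ug/mL, 30 min; AlphaScreen. Buffer PBS pH 7.4 + 0.05% IGEPAL CA-630. Non-biotinylated SIRPalpha as control inhibitor.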
(In general: Quantitative high-throughput screening tests each substance at several concentrations.)

Experiment [3] deals with Parathyroid hormone/parathyroid hormone-related peptide receptor (Homo sapiens) (UniProt Q03431). The experiment is described as follows: qHTS for PTHR1 Agonists: Optimization Screen against the NCGC LOPAC library (AID 1347079). Further: potency means the concentration at half of the fitted maximal effect. To be noted: HEK293 GP2 PTHR1 GloSensor cAMP luminescence, 1 h; series mostly up to 57.1 µM. An outline of the steps: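 Signal increase flags agonism. GP2 cells, derived from HEK-293, express human PTHR1 and a GloSensor cAMP construct.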
Sequence of Parathyroid hormone/parathyroid hormone-related peptide receptor (Homo sapiens) (Q03431 whole entry, looked up): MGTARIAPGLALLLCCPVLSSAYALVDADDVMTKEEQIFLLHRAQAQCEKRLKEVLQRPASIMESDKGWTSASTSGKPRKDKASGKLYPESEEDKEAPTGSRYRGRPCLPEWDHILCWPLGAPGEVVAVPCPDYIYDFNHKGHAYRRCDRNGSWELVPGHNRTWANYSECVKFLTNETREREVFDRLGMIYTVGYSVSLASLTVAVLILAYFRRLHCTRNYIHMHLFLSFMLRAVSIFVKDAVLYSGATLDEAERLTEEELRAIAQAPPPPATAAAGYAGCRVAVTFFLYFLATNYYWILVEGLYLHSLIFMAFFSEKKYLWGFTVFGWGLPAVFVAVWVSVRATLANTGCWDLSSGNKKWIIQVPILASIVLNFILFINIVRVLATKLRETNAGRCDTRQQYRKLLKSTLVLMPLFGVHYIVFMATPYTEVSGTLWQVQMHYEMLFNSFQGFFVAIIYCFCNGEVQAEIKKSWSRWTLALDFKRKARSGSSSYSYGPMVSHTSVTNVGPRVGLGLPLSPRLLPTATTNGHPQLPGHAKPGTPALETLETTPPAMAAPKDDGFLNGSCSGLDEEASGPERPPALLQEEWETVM

The next experiment addresses Furin (Homo sapiens) (UniProt P09958). The experiment can be described thus: Furin counterscreen qHTS for Zika virus inhibitors (AID 1347149). Further: nearly all actives have a fitted effect of over 70% in size. Further: potency means the concentration at half of the fitted maximal effect. To be noted: furin enzymatic counterscreen, fluorogenic substrate; series mostly up to 57.5 µM. Put shortly: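 Counterscreen measures cleavage of 2 microM BOC-RVRR-AMC, below its ~15 microM Km, by 5 nM full-length human furin at pH 7.0 after a 15-min compound preincubation. Inhibition derives from the 15-min fluorescence increase at 37C.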
For orientation: A counterscreen serves to expose hits that act by an unwanted route or on another target.

In experiment [4] the test system is Zika virus NS2B-NS3 protease (unlinked). The experiment can be described thus: Optimization of GU AMC qHTS for Zika virus inhibitors: Unlinked NS2B-NS3 protease assay (AID 1347151). Further: nearly all actives have a fitted effect of over 80% in size. Further: potency means the concentration at half of the fitted maximal effect. The settings on record: recombinant ZIKV NS2B-NS3 protease, fluorogenic AMC substrate; series mostly up to 52.5 µM. Put shortly: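 Noncovalent NS2B hydrophilic domain–NS3 protease complex (25 nM final) in 10 mM Tris-HCl pH 8.0, 0.01% Tween 20; AMC substrate, room temperature 15 min (~20% conversion); fluorescence change normalized, 4-parameter Hill fit.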

Experiment [5] addresses N-terminal Xaa-Pro-Lys N-methyltransferase 1 (Homo sapiens) (UniProt Q9BV86). The experiment can be described thus: qHTS Assay for Inhibitors of N-terminal methyltransferase 1 (NTMT1): LOPAC validation of the NTMT1 SAHH-coupled ThioGlo3 Assay (AID 1347143).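 Further: SAH from peptide methylation measured as thiol fluorescence via SAHH coupling and ThioGlo3; nearly all actives have a fitted effect of over 70% in size.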 Further: potency means the concentration at half of the fitted maximal effect. The settings on record: recombinant NTMT1, SAHH-coupled ThioGlo3 fluorescence; series mostly up to 114 µM. Put shortly:
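Steps: dispense 125nM NTMT1; pin-transfer test compounds at several concentrations, with 1uM RCC1-6 peptide as control; incubate 1 min; start with reagent holding 100uM SAM, 10uM SAHH, 15uM ThioGlo3; read at 0 and 30 min.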

Experiment [6] has as its system Zika virus NS2B-NS3 protease. The experiment is described as follows: Primary screen GU AMC qHTS for Zika virus inhibitors (AID 1347154). Further: nearly all actives have a fitted effect of over 70% in size. The settings on record: Zika NS2B-NS3 unlinked protease, AMC fluorogenic substrate; series mostly up to 54.1 µM. An outline of the steps: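 Unlinked Zika NS2B hydrophilic domain–NS3 protease complex at 25 nM in 10 mM Tris-HCl pH 8.0, 0.01% Tween 20, with an AMC peptide substrate. Fluorescence change (340/450 nm) over 15 min at room temperature, normalized to controls, fitted to 4-parameter Hill.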

Experiment [7] deals with Zika virus NS2B-NS3 protease (unlinked complex). The experiment is described as follows: Confirmatory screen GU AMC qHTS for Zika virus inhibitors (AID 1347153). Further: nearly all actives have a fitted effect of over 70% in size. To be noted: Recombinant NS2B-NS3 protease, AMC substrate fluorescence; series mostly up to 57.1 µM. An outline of the steps:
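Unlinked enzyme 25 nM, Tris pH 8.0/0.01% Tween 20; cpd 15 min RT, dark; + AMC substrate 10 µM (Km 18.3 µM); 340/450 nm read at t0 and 15 min; % inhibition → 4-param fit.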

In experiment [8] the test system is Zika virus NS2B-NS3 protease (linked construct). The experiment is described as follows: Confirmatory screen NINDS AMC qHTS for Zika virus inhibitors (AID 1347152). To be noted: Purified linked NS2B-NS3, AMC substrate fluorescence; series mostly up to 56.6 µM. Put shortly: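 Linked NS2B-NS3 protease, 1 nM, in 10 mM Tris-HCl pH 8.0, 0.01% Tween 20; compounds preincubated 15 min at room temperature. Nle-KRR-AMC 10 microM (Km 18.3 µM); 15-min fluorescence change (340/450 nm) fitted to 4-parameter Hill.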

Sequence of N-terminal Xaa-Pro-Lys N-methyltransferase 1 (Homo sapiens) (Q9BV86 whole entry, looked up): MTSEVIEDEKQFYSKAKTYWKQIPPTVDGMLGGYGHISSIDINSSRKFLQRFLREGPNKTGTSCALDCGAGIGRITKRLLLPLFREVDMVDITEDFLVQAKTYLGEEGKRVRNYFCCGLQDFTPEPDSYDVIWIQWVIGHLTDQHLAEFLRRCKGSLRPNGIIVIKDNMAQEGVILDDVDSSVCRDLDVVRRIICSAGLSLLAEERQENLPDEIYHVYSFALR
T1 sequence (P78324 whole entry, looked up, the tested form may be a part): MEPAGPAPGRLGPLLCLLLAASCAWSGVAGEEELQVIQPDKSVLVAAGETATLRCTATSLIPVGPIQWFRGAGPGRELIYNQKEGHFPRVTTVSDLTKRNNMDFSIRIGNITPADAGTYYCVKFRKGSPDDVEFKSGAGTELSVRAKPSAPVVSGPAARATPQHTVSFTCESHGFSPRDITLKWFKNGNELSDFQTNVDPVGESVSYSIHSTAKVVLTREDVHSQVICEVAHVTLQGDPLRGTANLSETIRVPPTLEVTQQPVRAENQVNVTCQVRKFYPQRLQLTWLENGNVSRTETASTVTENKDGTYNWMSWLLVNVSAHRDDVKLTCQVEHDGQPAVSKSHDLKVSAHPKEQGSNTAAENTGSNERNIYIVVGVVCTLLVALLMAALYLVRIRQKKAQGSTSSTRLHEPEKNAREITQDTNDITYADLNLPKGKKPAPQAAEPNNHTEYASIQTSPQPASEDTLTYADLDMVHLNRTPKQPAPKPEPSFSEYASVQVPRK
T1 sequence (Q08722 whole entry, looked up, the tested form may be a part): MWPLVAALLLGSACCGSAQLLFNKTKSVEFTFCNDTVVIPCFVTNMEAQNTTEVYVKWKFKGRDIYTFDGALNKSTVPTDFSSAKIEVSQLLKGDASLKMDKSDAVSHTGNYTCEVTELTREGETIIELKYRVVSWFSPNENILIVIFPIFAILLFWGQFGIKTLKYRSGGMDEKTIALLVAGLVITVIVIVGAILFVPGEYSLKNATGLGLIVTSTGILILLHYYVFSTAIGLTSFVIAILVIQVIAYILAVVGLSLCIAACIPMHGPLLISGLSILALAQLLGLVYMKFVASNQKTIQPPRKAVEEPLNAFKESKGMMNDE
Sequence of Furin (Homo sapiens) (P09958 whole entry, looked up): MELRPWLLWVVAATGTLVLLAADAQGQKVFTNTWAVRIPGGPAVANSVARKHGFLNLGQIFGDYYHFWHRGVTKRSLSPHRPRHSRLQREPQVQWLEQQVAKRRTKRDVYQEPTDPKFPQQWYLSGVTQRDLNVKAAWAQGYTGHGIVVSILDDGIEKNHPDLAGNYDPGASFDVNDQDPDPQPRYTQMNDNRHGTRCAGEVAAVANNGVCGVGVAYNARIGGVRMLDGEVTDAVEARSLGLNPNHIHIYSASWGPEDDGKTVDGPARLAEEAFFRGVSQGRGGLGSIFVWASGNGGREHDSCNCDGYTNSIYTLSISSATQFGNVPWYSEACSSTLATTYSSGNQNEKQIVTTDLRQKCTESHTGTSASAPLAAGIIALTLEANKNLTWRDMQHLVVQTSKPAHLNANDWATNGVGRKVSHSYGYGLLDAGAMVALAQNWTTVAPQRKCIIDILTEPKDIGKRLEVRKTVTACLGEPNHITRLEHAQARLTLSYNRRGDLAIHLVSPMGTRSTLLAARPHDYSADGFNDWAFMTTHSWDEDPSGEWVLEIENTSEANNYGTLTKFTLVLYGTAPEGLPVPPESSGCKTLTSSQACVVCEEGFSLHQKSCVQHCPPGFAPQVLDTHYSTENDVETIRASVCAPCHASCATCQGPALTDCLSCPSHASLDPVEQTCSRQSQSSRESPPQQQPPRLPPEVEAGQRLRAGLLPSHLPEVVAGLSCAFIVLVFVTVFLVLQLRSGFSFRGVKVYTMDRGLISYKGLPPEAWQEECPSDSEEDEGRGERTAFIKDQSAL

`Cc1nc(N=Nc2cc(S(=O)(=O)O)c3cc([N+](=O)[O-])cc(S(=O)(=O)O)c3c2)c(COP(=O)(O)O)c(C=O)c1O`: the Potency result (in experiment [1]; in experiment [2]; in experiment [3]; in the experiment with Furin (Homo sapiens)) was “inactive” throughout. For the same compound, the Potency in experiment [4] is 26.7 µM (active).
`O=C(O)C1=CCCN(CCON=C(c2ccccc2)c2ccccc2)C1`: the Potency entry in experiment [1], in [2], in experiment [3], in experiment [5], in experiment [4] and in [6] was “inactive” in each case.
Regarding `O=c1[nH]c(=O)c2nc3ccccc3nc2[nH]1`, the Potency result in experiment [1], in experiment [2], in experiment [3] and in experiment [6] was “inactive” each time. The Potency in experiment [4] is 26.7 µM (active).
As to `C#CCn1c(=O)c2c(ncn2C)n(C)c1=O`, the Potency entry in experiment [1], in [2], in experiment [3], in experiment [5], in [4] and in experiment [6] was “inactive” throughout.
For `COc1cccc(OC)c1OCCNCC1CSc2ccccc2O1` (stereo not drawn), the Potency entry in experiment [1], in [2], in [3] and in [4] was “inactive” throughout.
Turning to `O=C(O)C1=CCCNC1`, the Potency entry in experiment [1], in experiment [2], in experiment [3], in experiment [4] and in experiment [6] was “inactive” throughout.
Turning to `N#CC(C#N)=C(N)/C(C#N)=C/c1ccc(O)cc1`, the Potency entry in experiment [1], in [2], in [3] and in experiment [4] was “inactive” in each case.
As to `N[C@@H](CS(=O)O)C(=O)O`, the Potency entry in experiment [1], in experiment [2], in experiment [3] and in experiment [6] was “inactive” each time.
For `Cc1cccc(C(=O)NCN2CCN(c3ccccc3C#N)CC2)c1`, the Potency result in [1], in experiment [2], in [3], in experiment [7] and in experiment [6] was “inactive” throughout. In experiment [4], the Potency was 26.7 µM (active).
Regarding `c1ccc(C(NCc2cccnc2)(c2ccccc2)c2ccccc2)cc1`, the Potency entry in experiment [1], in experiment [2], in [3], in [4] and in experiment [6] was “inactive” each time.
Take `CC1CCN(CC[C@H]2CCCN2S(=O)(=O)c2cccc(O)c2)CC1`: the Potency entry in experiment [1], in experiment [2], in experiment [3], in experiment [5], in [4] and in experiment [6] was “inactive” in each case.
As for `N=C(N)SCCc1cnc[nH]1`, the Potency entry in experiment [1], in experiment [2], in [3], in [5], in [4] and in experiment [6] was “inactive” throughout.
`O=S(=O)(c1cccc2c(Cl)cccc12)N1CCCNCC1`: the Potency result in experiment [1], in experiment [2], in experiment [3], in experiment [4] and in [6] was “inactive” throughout.
For the compound `CCc1ccc2c(-c3cccc(Cl)c3)nc(=O)n(CC)c2n1`, the Potency result in experiment [1], in experiment [2], in experiment [7] and in [6] was “inactive” in each case. In addition, the Potency was 2.67 µM (active) in experiment [3], 21.5 µM (active) in the experiment with Furin (Homo sapiens) and 26.7 µM (active) in experiment [4].
Consider `CCCCOc1cc(CC2CNC(=O)N2)ccc1OC` (stereo not drawn), for which the Potency entry in [1], in experiment [2], in [3], in experiment [5] and in experiment [6] was “inactive” throughout.
Turning to `CC(=O)NCCc1c[nH]c2ccc(O)cc12`, the Potency result in experiment [1], in [2], in experiment [3], in experiment [4] and in experiment [6] was “inactive” each time.
Take `c1ccc2nc(C3=NCCN3)ccc2c1`: the Potency entry in [1], in experiment [2], in experiment [5] and in [6] was “inactive” each time. For the same compound, the Potency in experiment [3] was 26.7 µM (active).
Take `CN(C)C(=O)/N=N/C(=O)N(C)C`: the Potency result in experiment [1], in experiment [2], in experiment [3] and in [4] was “inactive” each time.
Regarding `NCCNS(=O)(=O)c1cccc2c(Cl)cccc12`, the Potency entry in experiment [1], in experiment [2], in experiment [3], in experiment [4] and in experiment [6] was “inactive” throughout.
For `O=c1onc2cnc3ccccc3n12`, the Potency result in experiment [1], in [2] and in [3] was “inactive” in each case. Also, the Potency in [4] was 26.7 µM (active).
Consider `NC1C=CC=C(C(=O)O)C1` (stereo not drawn), for which the Potency result in experiment [1], in experiment [2], in [3], in experiment [5], in experiment [4] and in experiment [6] was “inactive” each time.
`O=c1ccn([C@@H]2O[C@H](COP(=O)(O)OP(=O)(O)O)[C@@H](O)[C@H]2O)c(=O)[nH]1`: the Potency result in experiment [1], in [2], in experiment [3], in [5], in experiment [4] and in experiment [6] was “inactive” in each case.
For the compound `NC(=Nc1ccccc1)NC(=O)c1nc(Cl)c(N)nc1N`, the Potency result in experiment [1], in experiment [2], in [3] and in [6] was “inactive” throughout. Also, the Potency in experiment [5] was 56.2 µM (active).
With `CC(C)(C)c1ccc(/C=C/C(=O)Nc2ccc3c(c2)OCCO3)cc1`, the Potency result in experiment [1], in experiment [2], in experiment [3] and in experiment [4] was “inactive” each time.
Turning to `CC(C)(CO)Cc1cc(C(C)(C)C)c(O)c(C(C)(C)C)c1`, the Potency entry in experiment [1], in experiment [2], in experiment [3], in [5], in experiment [4] and in experiment [6] was “inactive” throughout.
`O=c1[nH]ccc2c(O)cccc12`: the Potency result in experiment [1] and in [2] was “inactive” each time. Moreover, the Potency in experiment [5] was 56.2 µM (active).
As to `Cn1c(=O)c2[nH]c(-c3ccc(S(=O)(=O)O)cc3)nc2n(C)c1=O`, in experiment [8], the Potency was 6.81 µM (active).
